Many of the other results were omitted from the sample, so hits are more common in it than they were.
C diff HTS: C. difficile growth inhibition. actives 0.25% (n = 86,000). Clostridium difficile clinical isolate growth, OD600, 24 h; stronger effect = lower value. growth activity, negative = inhibition, % at 16 µg/mL (by protocol);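 active = mean growth activity at or below -80% and every replicate also at or below -80%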
Each line names hits and unclear results; the compound was inactive in the other large screens; ! = not confirmed by another sample.

COc1ccc2c3c([nH]c2c1)[C@@H](CO)N(C(=O)c1cccc(F)c1)CC31CCN(C(=O)c2cccc(F)c2)CC1	none
COc1cccc(CN2[C@@H]3CNC[C@H]2C3c2ccc(-c3ccccc3C)cc2)c1 (stereo partly specified)	none
C[C@@H]1CN([C@H](C)CO)C(=O)c2cc(NC(=O)Nc3ccc(C(F)(F)F)cc3)ccc2O[C@@H](C)CCCCO[C@H]1CN(C)Cc1ccc2c(c1)OCO2	C diff HTS -100.2
O=C(Nc1ccc(C(F)(F)F)cc1)Nc1ccc2c(c1)[C@H]1C[C@@H](CC(=O)N3CCc4ccccc4C3)O[C@@H](CO)[C@H]1O2	none
COc1ccccc1S(=O)(=O)N1C[C@@H]2N[C@H](C1)C2c1ccc(-c2ccccc2C)cc1 (stereo partly specified)	none
C[C@@H]1CN([C@@H](C)CO)C(=O)c2cccc(NC(=O)Nc3ccc(F)cc3)c2O[C@@H]1CN(C)Cc1ccc(-c2ccccc2)cc1	C diff HTS -93.2
C[C@H]1CCCCO[C@H](CN(C)Cc2ccc3c(c2)OCO3)[C@@H](C)CN([C@@H](C)CO)C(=O)c2cc(NC(=O)Nc3ccc(C(F)(F)F)cc3)ccc2O1	none
COc1cccc(S(=O)(=O)N2[C@@H]3CNC[C@H]2C3c2ccc(/C=C/c3ccccc3)cc2)c1 (stereo partly specified)	none
O=S(=O)(c1ccc(-c2ccccc2)cc1)N1C[C@@H]2N[C@H](C1)C2c1ccc(-c2ccccc2)cc1 (stereo partly specified)	none
C[C@H]1CN([C@@H](C)CO)C(=O)c2cccc(NC(=O)Nc3ccc(C(F)(F)F)cc3)c2O[C@@H]1CN(C)Cc1ccc(C(F)(F)F)cc1	none
COc1ccc(NC(=O)Nc2cccc3c2O[C@H](CN(C)Cc2ccc(C(F)(F)F)cc2)[C@@H](C)CN([C@H](C)CO)C3=O)cc1	none
CN1C(=O)c2cc(NC(=O)Nc3ccccc3)ccc2OC[C@@H]2O[C@@H](CC(=O)O)CC[C@@H]21	none
C[C@H](CO)N1C[C@H](C)[C@H](CN(C)Cc2ccc(-c3ccccc3)cc2)Oc2c(NC(=O)Nc3ccccc3)cccc2C1=O	none
COc1ccc2c3c(n(C)c2c1)[C@@H](CO)N(C(=O)c1cccc(F)c1)CC31CN(C(=O)c2cccc(F)c2)C1	none
CC(=O)N1CCCCN2[C@@H](CO)[C@H](c3ccc(C#Cc4ccccc4F)cc3)[C@@H]2C1	none
C[C@@H]1CCCCO[C@H](CN(C)Cc2ccc3c(c2)OCO3)[C@@H](C)CN([C@@H](C)CO)C(=O)c2cc(NC(=O)Nc3ccc(C(F)(F)F)cc3)ccc2O1	C diff HTS -99.7
Fc1cccc(CN2C[C@@H]3N[C@H](C2)C3c2ccc(-c3cncnc3)cc2)c1 (stereo partly specified)	none
COc1cccc(-c2ccc(C3[C@@H]4CN(S(=O)(=O)c5ccccc5)C[C@H]3N4)cc2)c1 (stereo partly specified)	none
C[C@H](CO)N1C[C@H](C)[C@H](CN(C)S(C)(=O)=O)Oc2cc(-c3ccccc3)ccc2S1(=O)=O	none
Cc1ccc(S[C@]2(C(=O)NC3CC3)CC(=O)N(C3CCCCC3)[C@@H]2c2ccc(CO)cc2I)cc1	none
COc1ccc(-c2ccc(C3[C@@H]4CN(Cc5cc(OC)cc(OC)c5)C[C@H]3N4)cc2)cc1 (stereo partly specified)	C diff HTS -100.5!
COc1ccc(CN(C)C[C@@H]2Oc3c(NC(=O)Nc4ccc(C(F)(F)F)cc4)cccc3C(=O)N([C@H](C)CO)C[C@H]2C)cc1	none
C[C@@H]1CN([C@H](C)CO)C(=O)Cc2cc(NS(=O)(=O)c3ccc(Cl)cc3)ccc2O[C@H]1CN(C)C(=O)NC1CCCCC1	none
COc1cc(CN2C[C@@H]3N[C@H](C2)C3c2ccc(-c3ccncc3)cc2)cc(OC)c1 (stereo partly specified)	none
Cc1ccccc1-c1ccc(C2[C@@H]3CN(S(=O)(=O)c4ccccc4C)C[C@H]2N3)cc1 (stereo partly specified)	C diff HTS -98.4!
C[C@@H]1CN([C@@H](C)CO)C(=O)c2cccc(NC(=O)Nc3ccc(C(F)(F)F)cc3)c2O[C@@H]1CN(C)Cc1ccc(C(F)(F)F)cc1	C diff HTS -102.7
COc1ccc(NC(=O)N(C)C[C@@H]2OCCCC[C@H](C)Oc3ccc(NC(=O)CCCN(C)C)cc3C(=O)N([C@H](C)CO)C[C@H]2C)cc1	none
C[C@H](CO)N1C[C@H](C)[C@@H](CN(C)C(=O)Cc2ccccc2)Oc2cc(-c3cncnc3)ccc2S1(=O)=O	none
COc1cccc(S(=O)(=O)N2C[C@@H]3N[C@H](C2)C3c2ccc(/C=C/c3ccccc3)cc2)c1 (stereo partly specified)	C diff HTS -94.4!
CC=Cc1ccc2n(c1=O)C[C@H]1[C@H](CO)[C@@H](C(=O)NCC(F)(F)F)[C@@H]2N1C(=O)C1CCC1 (mixture of isomers)	none
C[C@@H]1CN([C@@H](C)CO)C(=O)c2cc(NC(=O)Nc3ccc(C(F)(F)F)cc3)ccc2O[C@@H](C)CCCCO[C@H]1CN(C)Cc1ccc2c(c1)OCO2	C diff HTS -92.4
C[C@H]1CN([C@@H](C)CO)C(=O)c2cc(C#CC3(O)CCCC3)cnc2O[C@H]1CN(C)C(=O)Cc1ccncc1	none
C[C@@H]1CN([C@@H](C)CO)C(=O)c2cccc(NC(=O)Nc3ccc(F)cc3)c2O[C@@H]1CN(C)Cc1ccc(C(F)(F)F)cc1	C diff HTS -92.3
Cc1ccc(S(=O)(=O)N2C[C@@H]3N[C@H](C2)C3c2ccc(/C=C/c3ccccc3)cc2)cc1 (stereo partly specified)	C diff HTS -95.4!
C[C@@H]1CN([C@@H](C)CO)C(=O)c2cc(NC(=O)Nc3ccc(C(F)(F)F)cc3)ccc2O[C@@H](C)CCCCO[C@H]1CN(C)Cc1ccc(C(F)(F)F)cc1	none
C[C@H](CO)N1C[C@H](C)[C@H](CN(C)Cc2ccc3c(c2)OCO3)OCCCC[C@H](C)Oc2ccc(NC(=O)Nc3ccc(C(F)(F)F)cc3)cc2C1=O	none
C[C@@H]1CCCCO[C@@H](CN(C)Cc2ccc(C(F)(F)F)cc2)[C@H](C)CN([C@@H](C)CO)C(=O)c2cc(NC(=O)Nc3ccc(C(F)(F)F)cc3)ccc2O1	none
C/C=C/c1ccc(C2[C@@H]3CN(S(=O)(=O)c4ccccc4)C[C@H]2N3)cc1 (stereo partly specified)	none
C[C@H]1CN([C@@H](C)CO)S(=O)(=O)c2ccc(-c3cncnc3)cc2O[C@H]1CN(C)C	none
O=C(N[C@@H]1CC[C@H](CCNS(=O)(=O)c2ccccc2)O[C@@H]1CO)c1cnccn1	none
Fc1cccc(CN2C[C@@H]3N[C@H](C2)[C@@H]3c2ccc(-c3cccc(F)c3)cc2)c1	C diff HTS -94.2
C[C@@H]1CN([C@H](C)CO)C(=O)c2cccc(NC(=O)Nc3ccc(F)cc3)c2O[C@H]1CN(C)Cc1ccc(C(F)(F)F)cc1	none
C[C@@H]1CCCCO[C@@H](CN(C)Cc2ccc3c(c2)OCO3)[C@@H](C)CN([C@H](C)CO)C(=O)c2cc(NC(=O)Nc3ccc(C(F)(F)F)cc3)ccc2O1	none
C[C@@H]1CCCCO[C@H](CN(C)Cc2ccc3c(c2)OCO3)[C@H](C)CN([C@@H](C)CO)C(=O)c2cc(NC(=O)Nc3ccc(C(F)(F)F)cc3)ccc2O1	none
O=C(C[C@@H]1CC[C@@H]2[C@H](COC[C@H](O)CN2Cc2cccc(Cl)c2)O1)N1CCCCC1	none
Cc1ccccc1-c1ccc(C2[C@@H]3CN(S(=O)(=O)c4ccccc4)C[C@H]2N3)cc1 (stereo partly specified)	none
